Measured values: PubChem BioAssay AID1159580 (chemical genetic matrix, 2015)
The campaign covered roughly 5,500 compounds. About 2,000 (36%) were called active. Inconclusive results (about 18%) are left out. No stated cut-off is given here; in the data, active means normalized growth mostly below about 0.91 (no sharp cut-off); inconclusive means no clear call, values can overlap the other calls; inactive means mostly above about 0.92. Some of the results follow.

Assay: chemical genetic growth profiling, strain panel (AID 1159580);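 further: tested at 20 µM; growth read once vehicle control cultures reached saturation at 30 °C; 1 = growth at the plate median or of vehicle wells; lower values mean less growth of the strain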
Settings: growth OD

Measured: normalized growth

CCNc1nc(Cl)nc(NCC)n1
inactive: S. cerevisiae deletion strains, locus YJR043C, strain POL32, hits give low values 0.939 | S. cerevisiae deletion strains, locus YJR075W, strain HOC1, hits give low values 0.998 | S. cerevisiae deletion strains, locus YKL009W, strain mrt4, hits give low values 1.01 | S. cerevisiae deletion strains, locus YKL068W, hits give low values 0.995 | S. cerevisiae deletion strains, locus YKL085W, strain MDH1 (second series), hits give low values 1 | S. cerevisiae deletion strains, locus YKL085W, strain MDH1, hits give low values 1 | S. cerevisiae deletion strains, locus YKL160W, strain elf1, hits give low values 1 | S. cerevisiae deletion strains, locus YKL190W, strain CNB1, hits give low values 1 | S. cerevisiae deletion strains, locus YKR001C, strain vps1, hits give low values 1.02 | S. cerevisiae deletion strains, locus YKR026C, strain gcn3, hits give low values 0.985 | S. cerevisiae deletion strains, locus YKR091W, strain srl3, hits give low values 0.996 | S. cerevisiae deletion strains, locus YLL001W, strain dnm1, hits give low values 1 | S. cerevisiae deletion strains, locus YLL026W, hits give low values 0.981 | S. cerevisiae deletion strains, locus YLL041C, strain sdh2, hits give low values 0.992 | S. cerevisiae deletion strains, locus YLR027C, strain aat2, hits give low values 0.977 | S. cerevisiae deletion strains, locus YLR039C, strain RIC1, hits give low values 1 | S. cerevisiae deletion strains, locus YLR058C, strain SHM2, hits give low values 0.999 | S. cerevisiae deletion strains, locus YLR102C, strain apc9, hits give low values 1.01 | S. cerevisiae deletion strains, locus YLR221C, strain rsa3, hits give low values 0.987 | S. cerevisiae deletion strains, locus YLR258W, strain gsy2, hits give low values 0.989 | S. cerevisiae deletion strains, locus YLR262C, strain YPT6 (second series), hits give low values 0.992 | S. cerevisiae deletion strains, locus YLR262C, strain YPT6, hits give low values 0.997 | S. cerevisiae deletion strains, locus YLR268W, strain sec22, hits give low values 1 | S. cerevisiae deletion strains, locus YLR320W, strain mms22, hits give low values 0.986 | S. cerevisiae deletion strains, locus YLR330W, strain CHS5, hits give low values 0.994 | S. cerevisiae deletion strains, locus YLR342W, strain FKS1 (second series), hits give low values 0.995 | S. cerevisiae deletion strains, locus YLR342W, strain FKS1, hits give low values 0.991 | S. cerevisiae deletion strains, locus YLR357W, strain rsc2, hits give low values 0.953 | S. cerevisiae deletion strains, locus YLR370C, strain arc18, hits give low values 1.02 | S. cerevisiae deletion strains, locus YLR371W, strain rom2, hits give low values 1 | S. cerevisiae deletion strains, locus YLR384C, strain iki3, hits give low values 0.976 | S. cerevisiae deletion strains, locus YLR418C, strain cdc73, hits give low values 0.985 | S. cerevisiae deletion strains, locus YML016C, strain PPZ1, hits give low values 1 | S. cerevisiae deletion strains, locus YML032C, strain rad52, hits give low values 1.01 | S. cerevisiae deletion strains, locus YML120C, strain ndi1, hits give low values 1.03 | S. cerevisiae deletion strains, locus YML124C, strain tub3, hits give low values 1.01 | S. cerevisiae deletion strains, locus YMR058W, strain fet3, hits give low values 0.999 | S. cerevisiae deletion strains, locus YMR078C, strain ctf18, hits give low values 1.01 | S. cerevisiae deletion strains, locus YMR125W, strain sto1, hits give low values 0.99 | S. cerevisiae deletion strains, locus YMR129W, hits give low values 0.997 | S. cerevisiae deletion strains, locus YMR205C, strain PFK2, hits give low values 0.997 | S. cerevisiae deletion strains, locus YMR223W, strain ubp8, hits give low values 1.01 | S. cerevisiae deletion strains, locus YMR231W, strain pep5, hits give low values 0.995 | S. cerevisiae deletion strains, locus YMR263W, strain SAP30, hits give low values 1.01 | S. cerevisiae deletion strains, locus YMR307W, strain GAS1, hits give low values 1.06 | S. cerevisiae deletion strains, locus YNL067W, strain RPL9B, hits give low values 0.988 | S. cerevisiae deletion strains, locus YNL071W, strain lat1, hits give low values 0.998 | S. cerevisiae deletion strains, locus YNL128W, strain TEP1, hits give low values 0.997 | S. cerevisiae deletion strains, locus YNL153C, strain GIM3, hits give low values 0.985 | S. cerevisiae deletion strains, locus YNL209W, strain ssb2, hits give low values 0.992 | S. cerevisiae deletion strains, locus YNL233W, strain BNI4, hits give low values 1.01 | S. cerevisiae deletion strains, locus YNL248C, strain rpa49, hits give low values 0.989 | S. cerevisiae deletion strains, locus YNL250W, strain rad50, hits give low values 1.01 | S. cerevisiae deletion strains, locus YNL271C, strain bni1, hits give low values 1.01 | S. cerevisiae deletion strains, locus YNL298W, strain CLA4, hits give low values 1.02 | S. cerevisiae deletion strains, locus YNL307C, strain MCK1, hits give low values 1.01 | S. cerevisiae deletion strains, locus YNL322C, strain KRE1 (second series), hits give low values 0.997 | S. cerevisiae deletion strains, locus YNL322C, strain KRE1, hits give low values 0.996 | S. cerevisiae deletion strains, locus YNR049C, strain mso1, hits give low values 0.988 | S. cerevisiae deletion strains, locus YNR052C, strain pop2, hits give low values 1.02 | S. cerevisiae deletion strains, locus YOL006C, strain TOP1, hits give low values 1.04 | S. cerevisiae deletion strains, locus YOL012C, strain htz1 1.15 | S. cerevisiae deletion strains, locus YOL147C, strain pex11, hits give low values 1.01 | S. cerevisiae deletion strains, locus YOR001W, strain rrp6, hits give low values 0.982 | S. cerevisiae deletion strains, locus YOR061W, strain CKA2, hits give low values 0.994 | S. cerevisiae deletion strains, locus YOR069W, strain VPS5, hits give low values 1 | S. cerevisiae deletion strains, locus YOR070C, strain gyp1, hits give low values 0.983 | S. cerevisiae deletion strains, locus YOR080W, strain dia2, hits give low values 0.998 | S. cerevisiae deletion strains, locus YOR083W, strain WHI5, hits give low values 1.01 | S. cerevisiae deletion strains, locus YOR106W, strain vam3, hits give low values 1.01 | S. cerevisiae deletion strains, locus YOR136W, strain idh2, hits give low values 1 | S. cerevisiae deletion strains, locus YOR144C, strain elg1, hits give low values 1 | S. cerevisiae deletion strains, locus YOR184W, strain ser1, hits give low values 1.02 | S. cerevisiae deletion strains, locus YOR265W, strain rbl2, hits give low values 0.979 | S. cerevisiae deletion strains, locus YOR270C, strain vph1, hits give low values 1.02 | S. cerevisiae deletion strains, locus YOR290C, strain snf2, hits give low values 1.02 | S. cerevisiae deletion strains, locus YOR316C, strain cot1, hits give low values 1 | S. cerevisiae deletion strains, locus YPL051W, strain arl3, hits give low values 0.987 | S. cerevisiae deletion strains, locus YPL055C, strain LGE1, hits give low values 0.992 | S. cerevisiae deletion strains, locus YPL078C, strain atp4, hits give low values 1.03 | S. cerevisiae deletion strains, locus YPL106C, strain sse1, hits give low values 0.987 | S. cerevisiae deletion strains, locus YPL240C, strain hsp82, hits give low values 0.999 | S. cerevisiae deletion strains, locus YPL241C, strain CIN2, hits give low values 0.995 | S. cerevisiae deletion strains, locus YPR119W, strain clb2, hits give low values 0.998 | S. cerevisiae deletion strains, locus YPR141C, strain kar3, hits give low values 1 | S. cerevisiae deletion strains, locus YPR163C, strain tif3, hits give low values 1 | S. cerevisiae deletion strains, locus YPR167C, strain met16, hits give low values 0.996 | S. cerevisiae deletion strains, strain wtn01, hits give low values 1.01 | S. cerevisiae strains, strain wild type, hits give low values 0.997
